What all share (experiment): DAPPL (digital affinity profiling via proximity ligation, sequencing); 10 mM Tris-HCl pH 7.5, 50 mM NaCl, 1 mM DTT, 4% glycerol, room temperature, 30 min; GST-TFs on glutathione beads, 16-mer random dsDNA library, 0.1% formaldehyde crosslink after washing; high values mean tight binding
One assay deals with T1, FLI1 (Homo sapiens, UniProt Q01543 1-452).
T1 sequence: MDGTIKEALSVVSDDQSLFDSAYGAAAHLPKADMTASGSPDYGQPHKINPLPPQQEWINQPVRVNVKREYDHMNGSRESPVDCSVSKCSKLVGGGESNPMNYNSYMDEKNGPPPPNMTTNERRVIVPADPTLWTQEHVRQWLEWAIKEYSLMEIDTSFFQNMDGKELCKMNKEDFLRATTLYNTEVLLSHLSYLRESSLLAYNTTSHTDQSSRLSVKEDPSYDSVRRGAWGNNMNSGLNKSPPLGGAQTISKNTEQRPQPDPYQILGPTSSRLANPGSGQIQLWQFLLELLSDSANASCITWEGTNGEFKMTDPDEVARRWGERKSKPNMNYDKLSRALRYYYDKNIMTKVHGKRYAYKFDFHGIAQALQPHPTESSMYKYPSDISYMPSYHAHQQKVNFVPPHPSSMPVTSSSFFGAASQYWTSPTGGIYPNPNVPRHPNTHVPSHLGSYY
As to conditions: protein: recombinant; tags: N-terminal GST; dsDNA, one strand shown. The procedure, abridged:
(§1)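 Binding signal is given per hexamer as its read frequency for a factor divided by its frequency in the tag-only sample. GST-fused human transcription factors were expressed in yeast, captured on glutathione beads, barcoded with DNA and pooled with that sample, then incubated with 200 nmole of a 16-mer random double-stranded DNA library in Tris/NaCl/DTT/glycerol buffer for 30 min at room temperature. The pools were then washed, crosslinked, proximity-ligated, amplified by PCR and sequenced on an Illumina NextSeq500.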

In a further assay the target is T2, ELK1 (Homo sapiens, UniProt P19419 1-428).
T2 sequence: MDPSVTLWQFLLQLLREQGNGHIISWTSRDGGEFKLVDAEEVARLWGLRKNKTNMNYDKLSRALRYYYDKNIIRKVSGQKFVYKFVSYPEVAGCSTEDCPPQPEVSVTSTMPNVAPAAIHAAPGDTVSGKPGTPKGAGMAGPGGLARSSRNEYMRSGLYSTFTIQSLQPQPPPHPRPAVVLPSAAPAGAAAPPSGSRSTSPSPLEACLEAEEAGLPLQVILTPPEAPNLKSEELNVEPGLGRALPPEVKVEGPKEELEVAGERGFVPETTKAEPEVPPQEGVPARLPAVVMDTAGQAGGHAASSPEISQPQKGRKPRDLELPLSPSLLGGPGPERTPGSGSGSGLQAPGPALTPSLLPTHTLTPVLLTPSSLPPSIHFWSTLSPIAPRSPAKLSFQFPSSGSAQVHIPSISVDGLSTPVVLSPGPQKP
Particulars: protein: recombinant; tags: N-terminal GST; dsDNA, one strand shown. The procedure, abridged: as §1

Another assay concerns the target T3, GABPA (Homo sapiens, UniProt Q06546 1-454).
T3 sequence: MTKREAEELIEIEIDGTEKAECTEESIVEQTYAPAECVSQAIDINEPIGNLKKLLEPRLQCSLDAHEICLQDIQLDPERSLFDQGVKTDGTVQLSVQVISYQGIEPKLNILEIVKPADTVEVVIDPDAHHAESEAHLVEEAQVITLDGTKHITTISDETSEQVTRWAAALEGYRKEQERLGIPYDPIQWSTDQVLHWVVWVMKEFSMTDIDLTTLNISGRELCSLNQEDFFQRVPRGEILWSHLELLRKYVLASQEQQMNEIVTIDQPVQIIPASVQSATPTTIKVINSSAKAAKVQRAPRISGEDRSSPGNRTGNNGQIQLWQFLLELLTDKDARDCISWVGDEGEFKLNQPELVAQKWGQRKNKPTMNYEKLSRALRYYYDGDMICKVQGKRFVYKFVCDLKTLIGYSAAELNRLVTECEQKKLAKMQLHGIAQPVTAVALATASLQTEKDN
As to conditions: protein: recombinant; tags: N-terminal GST; dsDNA, one strand shown. The gist of the method: as §1

The target in the next assay is T4, ERG (Homo sapiens, UniProt P11308 1-479).
T4 sequence: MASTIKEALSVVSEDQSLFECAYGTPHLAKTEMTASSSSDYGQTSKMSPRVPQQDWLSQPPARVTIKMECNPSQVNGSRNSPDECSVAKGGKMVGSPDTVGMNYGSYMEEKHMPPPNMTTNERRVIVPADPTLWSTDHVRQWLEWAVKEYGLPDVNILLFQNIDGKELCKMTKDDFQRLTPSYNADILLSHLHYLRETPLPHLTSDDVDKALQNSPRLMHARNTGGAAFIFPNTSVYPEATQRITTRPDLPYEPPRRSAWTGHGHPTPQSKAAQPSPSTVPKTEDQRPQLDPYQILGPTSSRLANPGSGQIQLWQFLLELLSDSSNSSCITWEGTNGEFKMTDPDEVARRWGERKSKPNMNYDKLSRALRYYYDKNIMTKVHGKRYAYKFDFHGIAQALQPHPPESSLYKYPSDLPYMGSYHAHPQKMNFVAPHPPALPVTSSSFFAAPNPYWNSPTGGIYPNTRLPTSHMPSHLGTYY
As to conditions: protein: recombinant; tags: N-terminal GST; dsDNA, one strand shown. The gist of the method: as §1

In another assay the target is ELF1 (Homo sapiens, UniProt P32519 1-619). As to conditions: protein: recombinant; tags: N-terminal GST; dsDNA, one strand shown. The procedure, abridged:
as §1

The target in a further assay is T5, EHF (Homo sapiens, UniProt Q9NZC4 1-300).
T5 sequence: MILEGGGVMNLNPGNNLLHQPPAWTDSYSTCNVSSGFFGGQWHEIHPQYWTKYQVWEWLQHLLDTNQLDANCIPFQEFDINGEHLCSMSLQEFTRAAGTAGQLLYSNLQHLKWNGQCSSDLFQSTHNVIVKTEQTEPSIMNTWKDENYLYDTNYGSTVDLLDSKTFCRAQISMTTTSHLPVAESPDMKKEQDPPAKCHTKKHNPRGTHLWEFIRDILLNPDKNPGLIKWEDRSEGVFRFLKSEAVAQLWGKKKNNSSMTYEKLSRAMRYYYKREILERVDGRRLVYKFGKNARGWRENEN
As to conditions: protein: recombinant; tags: N-terminal GST; dsDNA, one strand shown. The gist of the method:
as §1

A further assay concerns the target SPI1 (Homo sapiens, UniProt P17947 1-270). As to conditions: protein: recombinant; tags: N-terminal GST; dsDNA, one strand shown. The gist of the method: as §1
The target of a further assay is SPIB (Homo sapiens, UniProt Q01892 1-262). Particulars: protein: recombinant; tags: N-terminal GST; dsDNA, one strand shown. The procedure, abridged:
as §1

A further assay has as its target T6, ELK3 (Homo sapiens, UniProt P41970 1-407).
T6 sequence: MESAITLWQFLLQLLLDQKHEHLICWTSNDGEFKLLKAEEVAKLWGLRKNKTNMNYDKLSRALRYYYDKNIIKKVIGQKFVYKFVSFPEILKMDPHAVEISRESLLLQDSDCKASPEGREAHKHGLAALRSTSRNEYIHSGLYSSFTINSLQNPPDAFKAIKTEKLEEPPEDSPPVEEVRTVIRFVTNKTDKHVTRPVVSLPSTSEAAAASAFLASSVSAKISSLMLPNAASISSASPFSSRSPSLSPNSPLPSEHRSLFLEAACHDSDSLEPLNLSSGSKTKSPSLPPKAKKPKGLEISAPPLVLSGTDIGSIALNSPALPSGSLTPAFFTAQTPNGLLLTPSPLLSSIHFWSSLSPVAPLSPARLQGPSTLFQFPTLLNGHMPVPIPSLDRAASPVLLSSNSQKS
As to conditions: protein: recombinant; tags: N-terminal GST; dsDNA, one strand shown. The gist of the method: as §1

In another assay the target is T7, FEV (Homo sapiens, UniProt Q99581 1-238).
T7 sequence: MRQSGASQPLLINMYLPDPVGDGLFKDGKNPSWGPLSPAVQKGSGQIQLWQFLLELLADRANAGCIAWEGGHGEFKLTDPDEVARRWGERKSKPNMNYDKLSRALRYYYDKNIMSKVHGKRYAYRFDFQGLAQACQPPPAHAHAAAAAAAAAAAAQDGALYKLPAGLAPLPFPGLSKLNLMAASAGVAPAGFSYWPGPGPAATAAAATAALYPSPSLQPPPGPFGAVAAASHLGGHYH
As to conditions: protein: recombinant; tags: N-terminal GST; dsDNA, one strand shown. The procedure, abridged:
as §1

A further assay concerns the target ETV5 (Homo sapiens, UniProt P41161 1-510). As to conditions: protein: recombinant; tags: N-terminal GST; dsDNA, one strand shown. The gist of the method: as §1
Another assay concerns the target HSF1 (Homo sapiens, UniProt Q00613 1-529). As to conditions: protein: recombinant; tags: N-terminal GST; chain copies: 3; dsDNA, one strand shown. The gist of the method:
as §1

The target in another assay is T8, SPIC (Homo sapiens, UniProt Q8N5J4 1-248).
T8 sequence: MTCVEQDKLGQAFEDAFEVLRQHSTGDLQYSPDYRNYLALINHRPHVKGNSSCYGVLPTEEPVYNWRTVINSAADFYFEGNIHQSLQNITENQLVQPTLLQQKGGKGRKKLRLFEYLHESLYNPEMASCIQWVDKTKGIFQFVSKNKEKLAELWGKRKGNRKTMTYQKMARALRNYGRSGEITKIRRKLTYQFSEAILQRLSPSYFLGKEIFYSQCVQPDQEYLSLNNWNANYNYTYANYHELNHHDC
Particulars: protein: recombinant; tags: N-terminal GST; dsDNA, one strand shown. The gist of the method: as §1

In another assay the target is ELF4 (Homo sapiens, UniProt Q99607 1-663). Particulars: protein: recombinant; tags: N-terminal GST; dsDNA, one strand shown. The procedure, abridged: as §1
The next assay deals with T9, ELK4 (Homo sapiens, UniProt P28324-2 1-405).
T9 sequence: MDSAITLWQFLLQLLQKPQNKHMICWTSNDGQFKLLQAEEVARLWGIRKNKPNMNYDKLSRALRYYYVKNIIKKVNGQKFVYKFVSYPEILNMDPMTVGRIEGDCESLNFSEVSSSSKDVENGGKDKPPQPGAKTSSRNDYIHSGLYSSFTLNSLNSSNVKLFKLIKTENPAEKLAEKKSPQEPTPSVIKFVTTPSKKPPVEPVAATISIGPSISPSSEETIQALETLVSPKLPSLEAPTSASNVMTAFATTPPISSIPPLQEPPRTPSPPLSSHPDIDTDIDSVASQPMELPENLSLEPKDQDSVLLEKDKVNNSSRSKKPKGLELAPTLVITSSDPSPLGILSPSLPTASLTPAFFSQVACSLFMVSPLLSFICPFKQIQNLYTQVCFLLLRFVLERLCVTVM
Particulars: protein: recombinant; tags: N-terminal GST; dsDNA, one strand shown. The procedure, abridged:
as §1

A further assay addresses T10, ETV2 (Homo sapiens, UniProt O00321 1-342).
T10 sequence: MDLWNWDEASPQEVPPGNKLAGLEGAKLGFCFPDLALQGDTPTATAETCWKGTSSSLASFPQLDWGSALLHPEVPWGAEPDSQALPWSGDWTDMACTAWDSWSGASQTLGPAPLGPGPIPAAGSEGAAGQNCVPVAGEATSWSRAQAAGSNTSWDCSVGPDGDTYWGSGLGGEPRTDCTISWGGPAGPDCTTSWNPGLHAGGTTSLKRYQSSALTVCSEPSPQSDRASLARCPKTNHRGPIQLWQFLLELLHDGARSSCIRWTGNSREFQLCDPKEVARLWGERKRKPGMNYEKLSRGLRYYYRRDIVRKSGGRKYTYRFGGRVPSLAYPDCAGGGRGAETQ
Particulars: protein: recombinant; tags: N-terminal GST; dsDNA, one strand shown. The gist of the method:
as §1

The next assay deals with T11, ELF3 (Homo sapiens, UniProt P78545 1-371).
T11 sequence: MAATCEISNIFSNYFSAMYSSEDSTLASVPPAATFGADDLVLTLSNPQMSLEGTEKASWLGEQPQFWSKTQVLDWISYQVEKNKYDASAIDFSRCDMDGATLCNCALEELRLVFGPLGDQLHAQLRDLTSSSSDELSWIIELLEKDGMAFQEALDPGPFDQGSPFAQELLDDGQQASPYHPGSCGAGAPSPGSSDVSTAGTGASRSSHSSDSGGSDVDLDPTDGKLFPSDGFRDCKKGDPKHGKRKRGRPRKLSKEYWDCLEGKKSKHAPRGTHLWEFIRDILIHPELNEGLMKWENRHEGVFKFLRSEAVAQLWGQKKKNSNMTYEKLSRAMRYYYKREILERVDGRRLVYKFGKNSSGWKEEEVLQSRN
As to conditions: protein: recombinant; tags: N-terminal GST; dsDNA, one strand shown. The gist of the method:
as §1

The next assay deals with CRX (Homo sapiens, UniProt O43186 1-299). Particulars: protein: recombinant; tags: N-terminal GST; dsDNA, one strand shown. The gist of the method: as §1
The target in the next assay is ETV1 (Homo sapiens, UniProt P50549 1-477). Particulars: protein: recombinant; tags: N-terminal GST; dsDNA, one strand shown. The procedure, abridged: as §1
Chain of ETV1 (P50549 whole entry): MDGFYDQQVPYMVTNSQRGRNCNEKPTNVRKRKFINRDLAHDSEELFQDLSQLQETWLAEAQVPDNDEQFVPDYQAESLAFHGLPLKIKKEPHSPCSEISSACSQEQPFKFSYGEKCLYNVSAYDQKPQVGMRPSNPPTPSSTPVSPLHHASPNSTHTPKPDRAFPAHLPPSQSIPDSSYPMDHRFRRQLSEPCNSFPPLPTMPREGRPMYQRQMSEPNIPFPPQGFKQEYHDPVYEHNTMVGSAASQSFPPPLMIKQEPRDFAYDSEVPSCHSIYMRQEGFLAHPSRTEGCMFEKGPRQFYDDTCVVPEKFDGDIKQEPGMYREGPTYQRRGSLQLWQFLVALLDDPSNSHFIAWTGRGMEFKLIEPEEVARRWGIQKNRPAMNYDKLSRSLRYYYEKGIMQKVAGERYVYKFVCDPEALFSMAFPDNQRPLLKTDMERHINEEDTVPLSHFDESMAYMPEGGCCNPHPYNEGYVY

Chain of ELF1 (P32519 whole entry): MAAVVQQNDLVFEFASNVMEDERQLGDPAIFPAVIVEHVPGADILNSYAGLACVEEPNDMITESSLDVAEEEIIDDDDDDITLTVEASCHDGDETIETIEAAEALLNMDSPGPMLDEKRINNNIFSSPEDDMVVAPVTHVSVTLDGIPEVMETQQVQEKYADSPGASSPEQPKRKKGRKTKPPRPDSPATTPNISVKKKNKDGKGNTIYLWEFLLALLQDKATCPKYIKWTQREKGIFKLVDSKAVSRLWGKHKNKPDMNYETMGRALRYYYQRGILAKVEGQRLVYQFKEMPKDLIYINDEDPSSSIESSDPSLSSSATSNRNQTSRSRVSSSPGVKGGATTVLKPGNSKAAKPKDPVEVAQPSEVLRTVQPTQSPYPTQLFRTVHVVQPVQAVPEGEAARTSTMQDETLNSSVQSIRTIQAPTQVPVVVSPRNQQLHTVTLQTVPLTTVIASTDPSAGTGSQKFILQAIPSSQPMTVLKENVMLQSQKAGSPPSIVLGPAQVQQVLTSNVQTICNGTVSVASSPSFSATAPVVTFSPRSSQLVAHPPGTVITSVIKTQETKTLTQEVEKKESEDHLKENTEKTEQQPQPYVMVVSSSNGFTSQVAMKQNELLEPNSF
Chain of SPIB (Q01892 whole entry): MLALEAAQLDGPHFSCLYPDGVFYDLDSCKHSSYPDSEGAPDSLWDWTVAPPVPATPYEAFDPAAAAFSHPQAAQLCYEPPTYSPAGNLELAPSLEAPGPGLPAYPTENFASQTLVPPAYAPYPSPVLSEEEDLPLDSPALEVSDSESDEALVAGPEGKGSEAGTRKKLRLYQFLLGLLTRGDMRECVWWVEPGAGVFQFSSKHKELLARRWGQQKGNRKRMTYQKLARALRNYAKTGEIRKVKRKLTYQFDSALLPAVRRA
Chain of HSF1 (Q00613 whole entry): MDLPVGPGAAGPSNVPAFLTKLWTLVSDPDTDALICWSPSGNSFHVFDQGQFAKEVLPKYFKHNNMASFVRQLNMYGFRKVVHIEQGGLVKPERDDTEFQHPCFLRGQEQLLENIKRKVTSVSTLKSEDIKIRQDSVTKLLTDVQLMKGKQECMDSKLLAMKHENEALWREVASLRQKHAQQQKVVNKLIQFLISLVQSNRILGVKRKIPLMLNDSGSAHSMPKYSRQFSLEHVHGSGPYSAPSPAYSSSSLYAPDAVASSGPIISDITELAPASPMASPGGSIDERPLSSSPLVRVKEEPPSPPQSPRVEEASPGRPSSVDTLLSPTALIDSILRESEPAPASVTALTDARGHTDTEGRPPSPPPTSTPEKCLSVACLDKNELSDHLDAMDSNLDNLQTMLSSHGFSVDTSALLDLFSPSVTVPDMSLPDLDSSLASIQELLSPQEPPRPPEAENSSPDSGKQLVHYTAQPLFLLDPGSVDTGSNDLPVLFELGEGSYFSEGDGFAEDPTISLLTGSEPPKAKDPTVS
Chain of ELF4 (Q99607 whole entry): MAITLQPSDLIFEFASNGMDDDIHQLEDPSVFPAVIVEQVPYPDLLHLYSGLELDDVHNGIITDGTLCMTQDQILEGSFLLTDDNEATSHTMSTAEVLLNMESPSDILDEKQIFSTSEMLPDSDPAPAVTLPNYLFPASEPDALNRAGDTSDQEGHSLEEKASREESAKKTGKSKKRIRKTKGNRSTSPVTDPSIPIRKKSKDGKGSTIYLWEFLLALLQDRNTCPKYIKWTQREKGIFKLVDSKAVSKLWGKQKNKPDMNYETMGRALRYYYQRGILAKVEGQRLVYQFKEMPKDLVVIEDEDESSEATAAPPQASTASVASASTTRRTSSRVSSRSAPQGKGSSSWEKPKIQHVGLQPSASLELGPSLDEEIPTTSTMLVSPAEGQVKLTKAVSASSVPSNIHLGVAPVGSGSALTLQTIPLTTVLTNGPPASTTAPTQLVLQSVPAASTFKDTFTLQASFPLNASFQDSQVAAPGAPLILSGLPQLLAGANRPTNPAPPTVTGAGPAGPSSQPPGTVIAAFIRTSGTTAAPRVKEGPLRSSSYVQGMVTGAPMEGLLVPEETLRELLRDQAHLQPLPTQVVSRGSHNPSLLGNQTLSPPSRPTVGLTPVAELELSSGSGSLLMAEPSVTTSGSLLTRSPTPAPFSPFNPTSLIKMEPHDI
Chain of CRX (O43186 whole entry): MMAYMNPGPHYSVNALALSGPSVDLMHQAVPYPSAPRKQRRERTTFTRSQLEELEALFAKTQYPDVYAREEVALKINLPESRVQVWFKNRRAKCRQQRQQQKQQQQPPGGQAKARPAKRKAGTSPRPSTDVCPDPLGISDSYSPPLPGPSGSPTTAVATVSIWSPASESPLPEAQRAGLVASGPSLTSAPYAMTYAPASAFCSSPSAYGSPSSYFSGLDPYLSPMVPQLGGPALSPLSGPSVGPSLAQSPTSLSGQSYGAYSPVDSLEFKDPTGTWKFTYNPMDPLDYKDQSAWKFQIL
Chain of ETV5 (P41161 whole entry): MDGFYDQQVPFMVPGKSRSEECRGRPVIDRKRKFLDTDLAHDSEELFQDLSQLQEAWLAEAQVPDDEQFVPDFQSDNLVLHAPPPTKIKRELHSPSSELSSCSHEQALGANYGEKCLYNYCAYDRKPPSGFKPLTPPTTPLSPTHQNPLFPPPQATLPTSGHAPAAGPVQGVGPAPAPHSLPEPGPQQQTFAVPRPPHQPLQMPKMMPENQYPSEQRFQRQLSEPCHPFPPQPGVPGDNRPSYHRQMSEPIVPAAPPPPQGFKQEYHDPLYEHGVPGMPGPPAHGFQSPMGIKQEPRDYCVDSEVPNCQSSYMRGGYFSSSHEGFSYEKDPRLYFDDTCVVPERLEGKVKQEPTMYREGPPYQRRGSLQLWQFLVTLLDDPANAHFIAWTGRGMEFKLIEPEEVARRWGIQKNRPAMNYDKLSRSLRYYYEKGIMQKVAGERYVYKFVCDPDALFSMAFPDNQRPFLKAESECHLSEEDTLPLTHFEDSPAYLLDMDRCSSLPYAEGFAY

As for TCCCGC, the binding signal was 1.48 fold enrichment (6-mer frequency, TF over GST control) in the assay with FLI1; 1.53 fold enrichment (6-mer frequency, TF over GST control) in the assay with ELK1; 1.4 fold enrichment (6-mer frequency, TF over GST control) in the assay with GABPA; 1.42 fold enrichment (6-mer frequency, TF over GST control) with ERG; 1.47 fold enrichment (6-mer frequency, TF over GST control) with ELF1; 1.52 fold enrichment (6-mer frequency, TF over GST control) in the assay with EHF. The binding signal with SPI1 was 1.37 fold enrichment (6-mer frequency, TF over GST control); with SPIB it was 1.48 fold enrichment (6-mer frequency, TF over GST control); in the assay with ELK3 it was 1.46 fold enrichment (6-mer frequency, TF over GST control); with FEV it was 1.46 fold enrichment (6-mer frequency, TF over GST control); with ETV5, 1.41 fold enrichment (6-mer frequency, TF over GST control); in the assay with HSF1 it was 1.57 fold enrichment (6-mer frequency, TF over GST control). The binding signal with SPIC was 1.46 fold enrichment (6-mer frequency, TF over GST control); in the assay with ELF4, 1.55 fold enrichment (6-mer frequency, TF over GST control); with ELK4 it was 1.26 fold enrichment (6-mer frequency, TF over GST control); in the assay with ETV2, 1.31 fold enrichment (6-mer frequency, TF over GST control); with ELF3 it was 1.36 fold enrichment (6-mer frequency, TF over GST control); with CRX, 1.42 fold enrichment (6-mer frequency, TF over GST control). In the assay with ETV1, the binding signal was 1.5 fold enrichment (6-mer frequency, TF over GST control).
